# Measured values reported in PubChem BioAssay.
# Assay: resazurin metabolic signal in HepG2 cells – cell-based, resazurin fluorescence, 24 h, PK04 Diversity Set, profiling panel (AID 1172); also: test concentration not given here
# Conditions: HepG2 viability, higher = more signal
row,SMILES,z-score
1,O=C1OCC=C[C@H]2OC34C=CCN(CCN5CCOCC5)C(=O)[C@H]3N(CCCO)C(=O)[C@@H]4[C@@H]12 (stereo partly specified),-0.31
2,[N-]=[N+]=Nc1ccccc1C[C@@]1(C(=O)NCCN2CCOCC2)N=C(c2ccc(OCCCO)cc2)O[C@@H]1c1ccccc1,-0.139
3,COc1ccc(C(=O)Nc2ccc(CN3C(=O)[C@@]4(O[C@@H](CCO)[C@H]([Si](C)(C)c5ccc(OC)cc5)[C@H]4C)c4ccccc43)cc2)cc1,-4.21
4,CC(C)(C)OC(=O)CC[C@@]1(C(N)=O)N=C(c2ccc(OCCCO)cc2)O[C@@H]1c1ccccc1,-0.175
5,COc1ccc(C(=O)Nc2ccc(CN3C(=O)[C@@]4(O[C@@H](CC(=O)N5CCC[C@H]5CO)[C@H]([Si](C)(C)c5ccc(OC)cc5)[C@H]4C)c4ccccc43)cc2)cc1,0.294
6,CN1C(=O)C2C=CC(C(O)C3CCCCC3)N(Nc3ccc([N+](=O)[O-])cc3[N+](=O)[O-])C2C1=O (stereo unspecified),-0.248
7,CN1C(=O)C2C=CC(C(O)Cc3ccccc3)N(Nc3ccccc3)C2C1=O (stereo unspecified),-0.355
8,COc1ccc(CCNC(=O)[C@@]2(Sc3ccc(C)cc3)CC(=O)N(C3CCCCC3)[C@@H]2c2ccc(CO)cc2I)cc1,0.594
9,O=C1OCCC/C=C\[C@H]2OC34C=CCN(CCN5CCOCC5)C(=O)[C@H]3N(CCCO)C(=O)[C@@H]4C12 (stereo partly specified),-0.0764
10,C=CCC(OC(C)=O)[C@@H]1[C@@H](N(Cc2ccc(-c3ccccc3)cc2)C(=O)Cc2ccc(F)cc2)c2cc(OCCCO)ccc2N1C(=O)c1ccc(-c2ccccc2)cc1 (stereo partly specified),1.27
11,O=C(c1ccccc1)N1Cc2ccccc2[C@@H]2OC(c3ccc(OCCCO)cc3)=N[C@]2(Cc2ccccc2)C1=O,-0.448
12,COC(=O)C(CC#Cc1ccc2c(c1)[C@]1(C(=O)N2)[C@H](C(=O)O)[C@H]2C(=O)O[C@H](c3ccccc3)[C@H](c3ccccc3)N2[C@@H]1c1ccc(O)cc1)C(=O)OC,0.0521
13,O=C1NCC(=O)N2[C@@H]1C[C@@H](C(=O)O)[C@H]2c1cccc(OCCO)c1,0.0195
14,C=CCNC(=O)[C@@H]1[C@H]2C(=O)O[C@H](c3ccccc3)[C@H](c3ccccc3)N2[C@H](c2ccc(OCCO)cc2)[C@@]12C(=O)Nc1ccc(C#CCCO)cc12,-0.13
15,C=C(/C(=C/C[C@@H](OC(C)=O)c1ccc(OCCO)cc1)c1cnc2ccccc2c1)C(C)C,1.22
16,CN(C)C(=O)[C@]1(Cc2ccccc2N=[N+]=[N-])N=C(c2ccc(OCCCO)cc2)O[C@@H]1c1ccccc1,0.0707
17,COc1ccc(CCN2C(=O)[C@@]3(c4ccc([N+](=O)[O-])cc4)CC(=O)N(C4CCCCC4)[C@@H]3c3ccc(CO)cc32)cc1,-0.356
18,C[N+](C)(C)CCCCNC(=O)[C@H]1C[C@H]2C(=O)N[C@@H](Cc3ccccc3)C(=O)N2[C@H]1c1ccc(O)cc1,-1.87

row,SMILES,z-score
1,O=C1O[C@H](c2ccccc2)[C@H](c2ccccc2)N2[C@H]1[C@@H](C(=O)N1CCN(c3ncccn3)CC1)[C@]1(C(=O)Nc3ccc(C#CC4=CCCCC4)cc31)[C@H]2c1ccc(O)cc1,1.03
2,COC(=O)[C@@]1(Cc2ccccc2)[C@H]2c3cc(C(=O)N(C)C)n(CCSCCO)c3C[C@H]2CN1C(=O)c1ccccc1,-0.821
3,CC(C)OC(=O)C=C1C[C@@H](c2ccccc2C(F)(F)F)O[C@@H](c2ccccc2C(F)(F)F)O1,-0.111
4,COCCCNC(=O)[C@@]1(Cc2ccccc2)N=C(c2ccc(OCCCO)cc2)O[C@H]1c1ccccc1,0.625
5,CCCCC=C[C@@H](NC(=O)Oc1cccc(C(F)(F)F)c1)c1ccccc1,-1.68
6,O=C1C2C=CC(C(O)C(c3ccccc3)c3ccccc3)N(n3cnnc3)C2C(=O)N1Cc1ccccc1 (stereo unspecified),0.264
7,Cc1ccc(S[C@]2(C(=O)NCC(C)C)CC(=O)N(Cc3cc(C(F)(F)F)cc(C(F)(F)F)c3)[C@@H]2c2ccc(CO)cc2I)cc1,-0.0295
8,COc1cc2c(cc1O)C(C1CC1)N(Cc1cc3c(cc1Br)OCO3)CC2 (stereo unspecified),-1.94
9,CCCCC(=C=CC[C@@H](O)c1ccccc1OCCO)CCO,-0.202
10,C=CCOC(=O)[C@@H]1[C@H]2C(=O)O[C@H](c3ccccc3)[C@H](c3ccccc3)N2[C@H](c2ccc(OCCOC(=O)[C@@H]3C[C@@H]4C(=O)N[C@@H](Cc5ccccc5)C(=O)N4[C@@H]3c3ccc(O)cc3)cc2)[C@@]12C(=O)Nc1ccc(I)cc12,-0.437
11,C=CCNC(=O)[C@@H]1[C@H]2C(=O)O[C@H](c3ccccc3)[C@H](c3ccccc3)N2[C@H](c2ccc(OCCO)cc2)[C@@]12C(=O)Nc1ccc(C#Cc3ccc(OC)cc3)cc12,-0.662
12,CCOC(=O)C[C@H]1[C@H](OC(=O)Cc2ccc3c(c2)OCO3)[C@@H](NC(=O)c2ccc(-c3ccccc3)cc2)c2cc(OCCCO)ccc2N1C(=O)c1ccc2ccccc2n1,0.138
13,Cc1ccc(S[C@]2(C(=O)NCC(F)(F)F)CC(=O)N(C(C)C)[C@@H]2c2ccc(CO)cc2I)cc1,-0.185
14,C=CCC(OC(C)=O)[C@@H]1[C@@H](N(Cc2ccc(-c3cccc(C(F)(F)F)c3)o2)C(=O)Cc2ccc(F)cc2)c2cc(OCCCO)ccc2N1C(=O)Cc1ccc(OC)cc1 (stereo partly specified),1.2
15,COCCCN1C(=O)[C@@]2(Cc3ccccc31)c1ccccc1C(=O)N(Cc1ccccc1C(F)(F)F)[C@H]2c1ccc(CO)cc1,0.0531
16,CCOC1=C2C(CN(S(=O)(=O)c3ccc(C)cc3)C2c2ccc(C)cc2)C2C(=O)N(c3ccccc3)C(=O)C2C1 (stereo unspecified),-0.635
17,CC(C)(C)OC(=O)CC[C@@]1(C(=O)NCC(O)CO)N=C(c2ccc(OCCCO)cc2)O[C@@H]1c1ccccc1N=[N+]=[N-] (stereo partly specified),0.486
18,[N-]=[N+]=NCc1ccccc1C[C@]1(C(=O)N2CCOCC2)N=C(c2ccc(OCCCO)cc2)O[C@H]1c1ccccc1N=[N+]=[N-],0.168
